Measured values reported in PubChem BioAssay (NCI).
The panel holds about 83,000 compounds, 20% with a hit somewhere; the sample as a whole holds those more often.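 Single-concentration screen, 48 h exposure, 96-well plates. Endpoint: percent growth. Below 10 = active.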 A number with no mark means an inactive call. The source made the active and inactive calls.

What was measured:
Experiment in all cases: NCI-60 one-dose screen, 48 h (100 = growth as untreated, 0 = no growth, -100 = all killed)
EKVX NSCLC = settings: 10 µM
SN12C renal = settings: 10 µM unless noted
UO-31 renal = settings: 10 µM unless noted
TK-10 renal = settings: 10 µM unless noted
ACHN renal = settings: 10 µM unless noted
CAKI-1 renal = settings: 10 µM unless noted
A498 renal = settings: 10 µM unless noted
CCRF-CEM leukemia = settings: 10 µM
MOLT-4 leukemia = settings: 10 µM unless noted
SR leukemia = settings: 10 µM unless noted
RPMI-8226 leukemia = settings: 10 µM unless noted
OVCAR-8 ovarian = settings: 10 µM unless noted
OVCAR-5 ovarian = settings: 10 µM unless noted
OVCAR-4 ovarian = settings: 10 µM unless noted
SK-OV-3 ovarian = settings: 10 µM unless noted
IGROV1 ovarian = settings: 10 µM unless noted
OVCAR-3 ovarian = settings: 10 µM unless noted
HS 578T breast = settings: 10 µM unless noted
NCI/ADR-RES ovarian = settings: 10 µM unless noted
SK-MEL-2 melanoma = settings: 10 µM unless noted

SMILES | growth (EKVX NSCLC) | growth (SN12C renal) | growth (UO-31 renal) | growth (TK-10 renal) | growth (ACHN renal) | growth (CAKI-1 renal) | growth (A498 renal) | growth (CCRF-CEM leukemia) | growth (MOLT-4 leukemia) | growth (SR leukemia) | growth (RPMI-8226 leukemia) | growth (OVCAR-8 ovarian) | growth (OVCAR-5 ovarian) | growth (OVCAR-4 ovarian) | growth (SK-OV-3 ovarian) | growth (IGROV1 ovarian) | growth (OVCAR-3 ovarian) | growth (HS 578T breast) | growth (NCI/ADR-RES ovarian) | growth (SK-MEL-2 melanoma)
COc1ccc(C(=O)NCCNc2nccc(-c3c(-c4ccc(F)cc4)nc4sccn34)n2)cc1 | 66.8% | 70% | 34.3% | 29.1% | 29.2% | 43.6% | 56.1% | 48.1% | 59.8% | 44.1% | 40.5% | 49.4% | 62.4% | 80.5% | 70.6% | 31% | 80.7% | 28.7% | 62.3% | 
O=C1Nc2c(c(=O)n(-c3ccccc3)c3ccccc23)C(c2ccc(Cl)cc2)N1 (stereo unspecified) | 86.8% | 76.3% | 80.5% | 54.8% | 102% | 101% | 98.1% | 79.5% | 81.9% | 77.8% | 90.5% | 82.4% | 101% | 105% | 89.8% | 84% | 106% | 70.2% | 99.7% | 
CC(C)C(=O)c1ccc(Cl)s1 |  | 99.3% | 79.1% |  | 104% | 107% | 79.6% |  | 97.4% |  |  | 102% | 105% | 90.5% | 101% | 96.2% | 106% | 100% | 104% | 96.5%
COc1cc(-c2nn(-c3ccc(NC(=O)Nc4ccc(Cl)c(Cl)c4)cc3)cc2-c2ccncc2)ccc1Cl | 33.6% | 43.4% | 33.4% | -12.6% (active) | 20.9% | 30.2% | 38.7% | 11.7% | 9.31% (active) | 6.61% (active) | -15.3% (active) | 29.1% | 72.8% | 36.7% | 62.8% | 36.9% | 24.1% | -26.9% (active) | 16.1% | 
COC(=O)c1cc(O)c2cc3c(cc2c1-c1cc(OC)c(OC)c(OC)c1)OCO3 | 55.8% | 34.1% | 44.8% | 43.2% | 36.8% | 30.2% | 45.6% | 8.87% (active) | 35.3% | 24.3% | 4.51% (active) | 45.8% | 45% | 71.3% | 22.2% | 44% | 8.41% (active) | -2% (active) | 3.4% (active) | 
COc1cc(C(=O)Nc2ccc(N(C)C)cc2)cc(OC)c1OC |  | 94.2% | 85.8% |  | 93.1% | 91.1% | 82.1% |  |  |  | 97.7% | 92.2% | 94.7% | 93.1% | 85.7% |  | 101% | 95.5% | 87.3% | 78.8%
O=c1c2c(c3ccccc3n1-c1ccccc1)NC(=S)NC2c1ccccc1 (stereo unspecified) | 97.1% | 90.4% | 71.7% | 226% | 96.1% | 105% | 102% | -25% (active) | 66.2% | 108% | 50.1% | 106% | 102% | 79.5% | 95.1% | 102% | 105% | 105% | 109% | 
CCCCCCCCCCCCCCCCNC(=O)Nc1ccc(C)c(NC(=O)NCCCCCCCCCCCCCCCC)c1 |  | 103% | 74.3% |  | 98.7% | 117% | 113% |  | 104% | 104% | 99.2% | 105% | 109% | 108% | 105% |  | 109% | 95.1% | 112% | 117%
CC(O)CCC(C)[N+](=O)[O-] (stereo unspecified) |  |  | 93.5% | 104% | 109% | 104% | 105% | 102% | 102% |  | 101% | 104% | 102% | 103% | 101% | 105% | 108% |  | 111% | 109%
